Coupling enz: coupling enzyme interference in Giardia aldolase counter-screen; activity change, negative = inhibition, % at 58.2 µM, hits read low; AID 2472; coupling enzyme system counterscreen, AmpLite Red fluorescence; 290,000 compounds, 0.67% hits; in the data active = activity change below about -30%
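Coupling enzymes only (glyceraldehyde-3-phosphate) + compound, at 57.5 uM final, 10 min RT; add substrate/coupling/AmpLite Red mix, 20 min RT; fluorescence ex 525/em 598 nm. Actives flag coupling-system interference.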
TSHR antag: blocks TSH signaling through the human TSH receptor; P16473; TSHR-expressing cells, TSH-stimulated cAMP HTRF, 2 h; hits give low values; activity change, negative = inhibition, % at 11.5 µM; 330,000 compounds, 0.2% hits; AID 504810;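 active = activity change below a set negative limit, meaning inhibition stronger than a set level, cut at about -70% in these data; inconclusive = activity change between two set negative limits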
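Read-out is FRET at 665 nm (cryptate excitation 337 nm) from a cryptate-tagged anti-cAMP antibody, competed by cell cAMP against cAMP-d2. Compounds are tested on freshly harvested TSHR cells challenged with 4nM TSH (EC80) for 2 hours at 37 deg C.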
RORgamma inh: inhibitors of mouse ROR gamma transcriptional activity; P51450; Drosophila S2 Gal4-RORgamma UAS-luciferase reporter, 20 h; Potency, µM (doses to about 53.6 µM), inactives show at the top dose activity change, negative = inhibition, most hits filed as inhibitors; 310,000 compounds, 5.4% hits; AID 2551; also: potency is read from the fitted curve at half-maximal effect; nearly all actives have a fitted effect of over 60% in size
Target sequence (P51450 whole entry, looked up, the tested form may be a part): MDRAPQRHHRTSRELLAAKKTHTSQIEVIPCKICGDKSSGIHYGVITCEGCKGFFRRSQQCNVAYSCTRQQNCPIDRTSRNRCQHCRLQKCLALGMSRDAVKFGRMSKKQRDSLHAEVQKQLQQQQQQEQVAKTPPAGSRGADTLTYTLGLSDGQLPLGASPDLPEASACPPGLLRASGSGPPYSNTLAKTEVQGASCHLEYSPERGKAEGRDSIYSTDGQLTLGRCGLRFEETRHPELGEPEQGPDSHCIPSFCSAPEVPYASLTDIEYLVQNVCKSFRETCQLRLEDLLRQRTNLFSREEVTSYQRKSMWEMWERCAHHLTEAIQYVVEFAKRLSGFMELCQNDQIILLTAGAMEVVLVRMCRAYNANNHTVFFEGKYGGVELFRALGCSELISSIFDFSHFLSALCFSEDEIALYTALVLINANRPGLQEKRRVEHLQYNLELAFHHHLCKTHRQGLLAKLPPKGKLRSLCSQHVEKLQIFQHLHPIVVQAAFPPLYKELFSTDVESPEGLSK
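Luciferase reporter read in Schneider cells carrying Gal4-RORγ (mouse) and UAS-Photinus luciferase; cells given compound 1 h before 700 uM copper sulfate induction, then incubated 20 h at ambient temperature.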
ELG1 DNA repair: inhibitors of ELG1-dependent DNA repair in HEK293T cells. HEK293T ELG1-luciferase reporter, luminescence, 16 h; DNA damage induced by 5-fluorouridine. Potency, µM (top dose mostly 46.1 µM), inactives show top-dose activity change, negative = inhibition, hits mostly inhibitors. 330,000 compounds, 2.3% hits; also: potency is read from the fitted curve at half-maximal effect; nearly all actives have a fitted effect of over 55% in size
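Reporter activity after DNA damage by 5-fluorouridine is monitored. Compound-treated cells incubate 16 hr at 37 °C, then ONE-Glo is added for 30 min before luminescence reading.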
Gal4-VP16 FLuc: counter-screen for ROR gamma inhibitors: Gal4-VP16 reporter | Drosophila S2 Gal4-VP16 UAS-luciferase, luminescence, 20 h | Potency, µM (doses to about 53.6 µM), inactives show at the highest dose activity, negative = inhibition, most hits filed as inhibitors | 310,000 compounds, 3.5% hits | AID 2546;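 also: Gal4-VP16 expression switched on by copper sulfate through the metallothionein promoter; potency is read from the fitted curve at half-maximal effect; nearly all actives have a fitted effect of over 50% in size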
* hit, by the source's call; ? = inconclusive; / = not tested or not shown; [ ] = remark or other dose. A selection: hits, their analogues and other compounds. The true share with any hit is near 8%. Unless noted, calls follow the shape of the dose curve; as a rule, active = well fitted curve in the direction sought with a large enough effect; inconclusive = small, poorly fitted or top-dose-only effect, or another doubt; inactive = no such curve, though single readings can be large; an effect the other way counts as inactive or inconclusive. % is scaled to controls: 0 for no effect and ±100 for the full control effect.

SMILES	Coupling enz	TSHR antag	RORgamma inh	ELG1 DNA repair	Gal4-VP16 FLuc
CCOc1ccccc1-c1nnc2n1N=C(c1ccc(OC)cc1)CS2	-1	/	?	/	-3%
c1ccc2c(c1)oc1c(NCC3CCCO3)ncnc12 (stereo not given)	1	10	?	?	-1%
CCOC(=O)c1[nH]c(=O)[nH]c1CNc1ccccc1C#N	0	4	-2%[1.91 µM]	0%	-7%
CCc1ccc(N2CC(C(=O)OCC(=O)NNC(=O)c3ccccc3)CC2=O)cc1 (stereo not given)	/	-3	/	0%	/
COc1ccc(NC(=S)N2CCN(C(c3ccccc3)c3ccccc3)CC2)cc1OC	2	-7	8.9µM*	?	13µM*
O=c1[nH]c(=O)c2[nH]c(=O)[nH]c2[nH]1	/	/	36%	/	7%
C/C(=N\Nc1ncc(Cl)cc1Cl)c1ccccn1	-3	-4	0.71µM*	?	14µM*
CCCCCCCCCCCCCCCC[N+](C)(C)CC	/	-5	-28%	-22%	-23%
Oc1ccc2ccccc2c1/C=N/Nc1nnc(-c2ncc[nH]2)c2ccccc12	-4	19	0.25µM*	?	0.25µM*
O=C(c1ccccc1)c1cc(-c2ccccc2)on1	-1	7	?	?	11µM*
COc1ccc(/C=C/C(=O)NCC(=O)N=Nc2c(O)[nH]c3ccc([N+](=O)[O-])cc23)cc1	-11	-7	25%	0%	0%
Cc1ccc(CNC(=O)C2CCCN(c3ncnc4c3nc3n4CCCCC3)C2)cc1 (stereo not given)	-2	-18	2%	-19%	-1%
CCCCCCCC[N+](CCCCCCCC)(CCCCCCCC)CCCCCCCC	/	/	4.5µM*	/	2µM*
O=C(Nc1nc2c(cc3c4c(cccc42)CC3)s1)c1ccccc1Cl	-5	19	5µM*	16%	-26%
CCNC(=S)NNC(=O)C(c1ccccc1)c1ccccc1	1	-13	3.2µM*	-18%	11µM*
Cc1ccc(S(=O)(=O)N[C@H]2COC(=O)[C@@H](Cc3ccccc3)NC(=O)[C@@H](C)COC(=O)C/C=C\[C@@H]2C)cc1	1	/	0%[10 µM]	/	4%[10 µM]
CCn1c(-c2ccco2)n[nH]c1=S	3	2	16µM*	0%	?
Cc1ccc(NC(=S)N2CCCCC2)cc1C	-1	1	4.5µM*	?	?
COc1cccc(-c2nc(NC(C)C)c3ccccc3n2)c1O	-1	-5	?	5.2µM*	?
COc1ccc(-c2nc3cnc(N4CCN(C)CC4)nc3n(CCC#N)c2=O)cc1	-2	/	0%	/	1%
O=C(Nc1cccc(F)c1)N1CC[C@@]2(CCCN(C(=O)c3cnccn3)C2)C1	4	/	-10%	/	-4%
COC(=O)c1cccc(C23CC4(C2)[C@H](CN(CC2CCCCC2)[C@@H]4c2ccccc2)C3c2ccc(C(F)(F)F)cc2)c1 (stereo not given in full)	-2	/	-11%	/	3%
CC(=O)c1cccc(NC(=O)/C(=C\c2cccnc2)NC(=O)c2ccco2)c1	0	-9	-9%	3%	28%
Cc1ccc2c(CN3CCN(Cc4ccc5c(c4)OCO5)CC3)cc(=O)oc2c1C	-3	-24	-15%	?	2%
Cn1c(C(=O)N2CCN(c3ncccn3)CC2)cc2c(=O)n(C)c3ccccc3c21	-45*	12	-42%	9.2µM*	6%
SMILES	Coupling enz	TSHR antag	RORgamma inh	ELG1 DNA repair	Gal4-VP16 FLuc
O=C(c1ccc(N2CCCC2=O)cc1)N1CCN(c2ccccc2F)CC1	/	-3	-3%	-2%	9%
Cc1c(C(=O)NN)sc(-c2ccccc2)c1C#N	4	-8	10µM*	?	?
COc1ccc(Cl)cc1Nc1nc2ccc(C)cc2n2cnnc12	2	0	3%	?	-5%
S=C(NCc1ccc(Cl)c(Cl)c1)Nc1ccc2c(c1)OCO2	2	2	11µM*	8%	?
O=C(Nc1nnc(-c2ccc(Cl)cc2)o1)c1nc2ccccc2s1	0	52	4.5µM*	37%	4.5µM*
CC(C)CC(=O)NC(=S)Nc1nc(-c2ccc(Cl)cc2)cs1	0	7	8.9µM*	23%	?
O=C(N/N=C/c1cc([N+](=O)[O-])ccc1O)C1C2CCCCC21 (stereo not given)	-1	-17	0.89µM*	?	2.8µM*
S=c1[nH]ccn1-c1ccccc1Cl	0	-6	?	-4%	-14%
COc1ccccc1/C=C1/SC(=S)N(CCC(=O)Nc2cccnc2)C1=O	/	-7	22%	-2%	-8%
CCN1C(=O)[C@H]2[C@H]3[C@H](O)[C@H](O)C/C(=N/OC/C=C(\C)CCC=C(C)C)[C@@H]3CC[C@@H]2C1=O	-1	/	1%[10 µM]	/	-10%[10 µM]
COc1ccc2cc([S+]([O-])Cc3ncc(C)c(OC)c3C)nc2c1	/	-7	/	/	/
Cc1ccccc1Nc1ncnc2c1cnn2-c1ccccc1	-5	-20	?	?	16µM*
Cc1nn(Cc2ccc(F)cc2)c2sc(C(=O)Nc3ccc(N4CCOCC4)cc3N3CCOCC3)cc12	-1	3	?	18µM*	-6%
Cc1c(C(=O)NCCCN2CCCC2=O)oc2ccc(S(=O)(=O)N3CCOCC3)cc12	0	6	6%	1%	12%
CCOc1cc(NC(=S)NCCCOC)c(OCC)cc1NC(=O)c1cccs1	-1	8	14µM*	-9%	?
c1ccc(-c2nnc3ccc(N4CCCC4)nn23)cc1	0	-6	-34%	22%	-18%
CCOc1ccccc1N1CCN(C2=C(NS(=O)(=O)c3cccs3)C(=O)c3ccccc3C2=O)CC1	-26	-12	0%	23µM*	-2%
CCCN(Cc1ccccc1)C(=S)Nc1ccc(SC(F)F)cc1	-2	-3	8.9µM*	23µM*	?
N#Cc1c2ccc(OCC(N)=O)cc2n2ccccc12	-37*	-20	?	20%	-24%
CC(=O)c1ccc(N2C(=NC(=O)C3CCCCC3)SC3CS(=O)(=O)CC32)cc1 (stereo not given)	0	-9	-7%	-2%	15%
